Screening data as filed in PubChem BioAssay.
In the library only some 12% were active in any assay of this set; here they are far more common.
RORg inh: blocks mouse ROR gamma transcriptional activity. P51450. AID 2551. 5.4% of 310,000 active. Drosophila S2 Gal4-RORgamma UAS-luciferase reporter, 20 h. Potency, µM (top dose mostly 53.6 µM), without a hit: at the top dose activity change, negative = inhibition, usual class: inhibitors; also: nearly all actives have a fitted effect of over 60% in size
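Using a luciferase readout, inhibitors were identified by reduced reporter activity in Drosophila cells coexpressing a copper-inducible Gal4–ROR gamma fusion and UAS-driven Photinus luciferase, incubated 20 hr after 700 uM copper sulfate.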
PLK1 PBD inh: blocks phosphopeptide binding to human PLK1 polo-box domain; Potency, µM, for inactives: max response, negative = inhibition, actives largely listed as inhibitors; 2.8% of 360,000 active; Plk1 PBD binding of FITC phosphopeptide, fluorescence polarization; P53350; also: series mostly up to about 57 µM; nearly all actives have a fitted effect of over 65% in size
ALDH1A1 inh: inhibitors of human aldehyde dehydrogenase 1A1; P00352; Potency, µM (top dose mostly 75.3 µM), without a hit: top-dose activity, negative = inhibition, usual class: inhibitors; 7.3% of 220,000 active; AID 1030; Purified ALDH1A1, NADH fluorescence, propionaldehyde substrate; active = well fitted inhibition curve with a large enough effect, not every such curve was filed as active; inconclusive = small, poorly fitted or top-dose-only effect, or another doubt; inactive = no such curve, though single readings can be large or run the other way;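 also: plate controls were no enzyme wells and a reference inhibitor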
Target sequence (P00352 whole entry, looked up): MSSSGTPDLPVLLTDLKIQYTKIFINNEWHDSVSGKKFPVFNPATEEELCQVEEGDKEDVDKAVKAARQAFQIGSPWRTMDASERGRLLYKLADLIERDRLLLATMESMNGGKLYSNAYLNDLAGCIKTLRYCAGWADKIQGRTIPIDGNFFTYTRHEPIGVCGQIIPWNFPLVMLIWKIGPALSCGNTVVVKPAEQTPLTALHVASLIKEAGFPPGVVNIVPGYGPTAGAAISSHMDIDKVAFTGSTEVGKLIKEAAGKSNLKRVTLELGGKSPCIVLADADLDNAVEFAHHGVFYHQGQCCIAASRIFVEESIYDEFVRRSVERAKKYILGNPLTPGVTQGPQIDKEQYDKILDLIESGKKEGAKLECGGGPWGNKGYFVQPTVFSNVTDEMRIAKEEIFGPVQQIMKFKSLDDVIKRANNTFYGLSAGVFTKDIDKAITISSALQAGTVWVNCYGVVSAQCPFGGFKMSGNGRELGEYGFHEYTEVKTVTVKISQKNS
Sfp PPTase inh: inhibitors of Bacillus subtilis Sfp phosphopantetheinyl transferase; Q9F4F7; Biochemical Sfp PPTase activity, qHTS; Potency, µM, for the others: largest response in the series, negative = inhibition, hits mostly inhibitors; 3.5% of 310,000 active; AID 1490;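 also: the enzyme is Sfp with the accession as filed and its product quenches rhodamine fluorescence; 0% = enzyme reaction without inhibitor and -100% = no enzyme wells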
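With Hepes-Na pH 7.6 buffer containing 10 mM MgCl2, Sfp (15 nM) modified BHQ-2-YbbR (12.5 uM) using rhodamine-CoA (5 uM). Two reads 30 minutes apart at 525/598 nm yielded each well's rate.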
VP16 counter: inhibits Gal4-VP16 luciferase reporter, ROR gamma counter-screen; Drosophila S2 Gal4-VP16 UAS-luciferase, luminescence, 20 h; Potency, µM (series often up to 53.6 µM), for inactives: at the highest dose activity, negative = inhibition, usual class: inhibitors; 3.5% of 310,000 active; AID 2546;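 also: Gal4-VP16 expression switched on by copper sulfate through the metallothionein promoter; nearly all actives have a fitted effect of over 50% in size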
Active calls of the source: *; ? = inconclusive; · = not tested or not shown; ! = not confirmed by another sample; [ ] = another dose, or the depositor's remark. Unless noted, calls follow the shape of the dose curve; as a rule, active = well fitted curve in the direction sought with a large enough effect; inconclusive = small, poorly fitted or top-dose-only effect, or another doubt; inactive = no such curve, though single readings can be large; an effect the other way counts as inactive or inconclusive. Unless noted, % is scaled to controls: 0 for no effect and ±100 for the full control effect; potency is read from the fitted curve at half-maximal effect.

SMILES | RORg inh | PLK1 PBD inh | ALDH1A1 inh | Sfp PPTase inh | VP16 counter
O=C(/C=C/c1ccc(Cl)cc1)NC(=S)N1C[C@H]2C[C@H](C1)c1cccc(=O)n1C2 | 13µM* | -10% | · | -14% | -3%
O=C(Nc1ccc(Br)cc1C(=O)O)c1ccc2c(c1)C(=O)N(Cc1ccccc1)C2=O | 10µM* | ? | · | -11% | ?
Cc1cc(N2CCOCC2)ccc1/C=C1\C(=O)NC(=O)N(c2ccccc2)C1=O | 3% | 12µM* | ? | 35µM* | -16%
Cc1ccc(-n2c(C)cc(/C=C3/C(=O)NC(=O)N(Cc4ccco4)C3=O)c2C)cc1 | -11% | ? | 14µM* | ? | -4%
COC(=O)C(O)(c1ccc(N(C)C)cc1)C(F)(F)F (stereo not drawn) | -8% | -4% | -3% | 32% | -6%
CC(C)(C)NCC(O)c1cc(Cl)c(N)c(C(F)(F)F)c1 (stereo not drawn) | 13% | · | · | 14% | 6%
Nc1nc2c(s1)CCCCCCCCCC2 | 11µM* | -11% | -2% | 5% | 6%
CN(CCc1ccccn1)Cc1ccc(Cl)cc1 | -13% | -4% | -3% | ? | 12%
CCCCCOC(=O)c1ccccc1C(=O)OCCCCC | 20% | · | -4% | · | -5%
Cc1ccc(-n2sc3ccccc3c2=O)cc1 | 5µM* | 0.95µM* | 10µM* | 1.3µM* | 1.6µM*
COc1ccc(-c2nc3ccccc3c(=O)n2-c2ccc(OC)cc2)cc1 | 4% | -7% | 11µM* | -1% | 7%
C=CC[N+]1(C)CCC23c4c5ccc(O)c4O[C@H]2C(=O)CC[C@@]3(O)C1C5 (stereo partly drawn) | -1% | · | -15% | 56µM* | -3%
O=C1c2ccccc2C(Nc2ccc(S(=O)(=O)N3CCCCCC3)cc2)N1c1ccccn1 (stereo not drawn) | 1% | -5% | 0.79µM* | -14% | 0%
N=C1/C(=C/c2ccc(OC(=O)c3ccco3)cc2)C(=O)N=C2SC=CN12 | -6% | -4% | ? | 15% | 26%
Cc1coc2c1CCC(C)C2 (stereo not drawn) | -14% | · | ? | · | 0%
O=C(N1CCOCC1)C1(c2ccccc2)CCNCC1 | · | · | 12%[13.5 µM] | · | ·
Cc1c(O)c(=O)ccn1C | -6% | -3% | -2% | 56µM* | -6%
Cn1c(O)c(C=Nc2ccccc2-c2ccccc2)c(=O)n(C)c1=O | 0% | -5% | · | 10% | -5%
CN(C)c1ccc(/C=C2/C(=O)NC(=O)N(CCc3ccc(F)cc3)C2=O)cc1 | 0% | 6µM* | 0.63µM* | -23% | 2%
Cc1cc(N2CCNCC2)nc2ccccc12 | -17% | 27µM* | · | 4% | 9%
c1ccc(N2CCC3(CCNCC3)CC2)nc1 | 13% | · | ? | -7% | -7%
CCS(=O)CCSP(=O)(OC)OC (stereo not drawn) | -2% | · | -13% | -2% | -8%
CC(=O)OC1=CC2=CC[C@H]3[C@H]4CCC(=O)[C@@]4(C)CC(=O)[C@]3(S)[C@]2(C)CC1 | · | · | 4.5µM* | · | ·
CC[C@]12C=CCN3CC[C@@]4(c5ccc(OC)cc5N(C)[C@H]4[C@@](O)(C(=O)OC)[C@@H]1OC(C)=O)C32 (stereo partly drawn) | 32% | · | · | -6% | -6%
CC(=O)O[C@H]1C(=O)[C@@]2(C)C([C@H](OC(=O)c3ccccc3)[C@]3(O)C[C@H](O)C(C)=C1C3(C)C)[C@]1(OC(C)=O)CO[C@@H]1C[C@H]2O (stereo partly drawn) | -40% | 2% | · | 5% | -8%
SMILES | RORg inh | PLK1 PBD inh | ALDH1A1 inh | Sfp PPTase inh | VP16 counter
O=c1[nH]c(=S)[nH]c(O)c1C(c1ccccn1)c1c(O)[nH]c(=S)[nH]c1=O | 1% | -12% | ? | 25µM* | 9%
CN(N=O)c1cc(O)ccc1O | · | · | 20µM* | · | ·
CN1C(=O)/C(=C/c2ccc(N3CCCCCC3)o2)C(=O)NC1=S | 31% | 51% | ? | 50µM* | 0%
CC(=NCc1ccco1)c1c(O)n(C2CCCCC2)c(=O)[nH]c1=O | 32% | -9% | ? | ? | -4%
NC(N)=NCCC[C@@H](N)C(=O)O | 8% | · | 4% | ? | 0%
CC(C)CNC(=O)c1c(N)n(Cc2ccco2)c2nc3ccccc3nc12 | -28% | -26% | ? | 32µM* | ?
NC(N)=NCCCCCCCCCCN=C(N)N | 25% | · | 5% | ? | 2%
Oc1ccc(Cl)cc1Sc1cc(Cl)ccc1O | ? | ? | ? | 19% | ?
O=C(O)c1ccccc1C(=O)O | -14% | -4% | 28µM* | · | 4%
COc1cccc(OC)c1CN1CCCC(C(=O)c2cccc(Cl)c2)C1 (stereo not drawn) | -11% | -2% | · | 9% | 11%
Cc1nc(-c2ccc(-c3ccc(C(=O)N4CCc5cc6c(cc54)C4(CCN(C)CC4)CO6)cc3)c(C)c2)no1 | ? | · | 3% | 63µM* | ?
CCOC(=O)c1ccccc1NC(=O)c1c(O)[nH]c(=S)[nH]c1=O | · | -7% | · | · | ·
COc1ccccc1NC(=O)COC(=O)c1cc(C)n(C2CC2)c1C | · | -21% | · | · | ·
NC1CCC(CC2CCC(N)CC2)CC1 (stereo not drawn) | -4% | · | 2% | · | 0%
COC(=O)c1c(C)n(Cc2ccco2)c2ccc(O)cc12 | 6% | -2% | 20µM* | ? | -5%
CCCCC/C=C\C/C=C\C/C=C\C/C=C\CCCC(=O)NCCO | 38% | · | 10µM*! | 45µM*! | -1%
CN(C)CCCN=Cc1c(O)n(CCc2ccc(F)cc2)c(=O)[nH]c1=O | -16% | -1% | 12% | 15% | -1%
Cc1ccc(/C=C2\C(=O)NC(=O)N(CCc3ccc(F)cc3)C2=O)o1 | ? | 0.95µM* | 5µM* | 40µM* | ?
COc1cccc(C(=O)C2CCCN(Cc3ccccn3)C2)c1 (stereo not drawn) | 3.5µM* | -4% | -6% | -9% | ?
CCN1C(=O)NC(=O)/C(=C\c2cn(CC(=O)N3CCCCC3C)c3ccccc23)C1=O (stereo not drawn) | -17% | ? | · | 12% | -7%
Cc1ccc(OCCn2cccc2/C=C2/C(=O)NC(=O)N(Cc3ccco3)C2=O)cc1 | 44% | 2.7µM* | · | ? | ?
CCOP(=O)(OCC)C(Nc1cccc(C(F)(F)F)c1)c1ccc(Br)cc1 (stereo not drawn) | ? | · | 5% | 0% | -23%
Cn1c(O)c(C2=NNC(c3ccc(Cl)cc3)C2)c(=O)n(C)c1=O (stereo not drawn) | 7.1µM* | -1% | · | 1% | 5µM*
Cc1cc(C=C2C(=O)NC(=O)NC2=O)c(C)n1-c1cccnc1 | -19% | ? | · | -13% | -3%
CCCCC/C=C\C/C=C\C/C=C\C/C=C\CCCC(=O)N(Cc1ccc(O)c(Cl)c1)Cc1ccc(O)c(Cl)c1 | 3% | · | 3.5µM* | -5% | 10%
SMILES | RORg inh | PLK1 PBD inh | ALDH1A1 inh | Sfp PPTase inh | VP16 counter
CCCC/C=C/[C@@H](NP(=O)(c1ccccc1)c1ccccc1)c1ccccc1OC | 19% | · | -12% | ? | -9%
c1ccc(CN2CCC3(CCc4ccccc43)CC2)cc1 | -20% | · | 11% | 29% | 1%
Cc1nn(-c2ccccc2)c2c1C(c1ccc(F)cc1F)C(C#N)=C(N)O2 (stereo not drawn) | ? | 21µM* | 13µM* | 3% | 8%
C/C(=N\NC(=O)c1ccccc1O)c1c(O)n(Cc2ccccc2)c(=O)[nH]c1=O | 16µM* | -8% | ? | 18% | -16%
O=C1NC(=O)N(c2ccc(Cl)cc2)C(=O)/C1=C\c1ccc(Sc2nc3ccccc3[nH]2)o1 | -2% | 3.8µM* | ? | 71µM* | -12%
C=CCn1cc(C=C2C(=O)NC(=O)NC2=O)c2ccccc21 | -13% | 8% | · | -6% | 6%
